Compound activity: PubChem BioAssay, The Scripps Research Institute Molecular Screening Center
TEAD-YAP inh: TEAD-YAP interaction inhibition | HEK-TIYL cells, TEAD-Gal4/YAP UAS-luciferase luminescence | inhibition, % at 9.12 µM | 1.4% of 640,000 active; in the data active = inhibition above about 32%;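 also: 0% = median of test compound wells and 100% = reference inhibitor wells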
MITF inh: human MITF inhibition, primary screen; O75030; AlphaScreen MITF homodimerization, bead proximity signal; inhibition, % at 2.6 µM; 0.91% of 650,000 active; AID 1259374; in the data active = inhibition above about 50%;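 also: 0% = vehicle wells with protein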
Target sequence (O75030 whole entry, looked up): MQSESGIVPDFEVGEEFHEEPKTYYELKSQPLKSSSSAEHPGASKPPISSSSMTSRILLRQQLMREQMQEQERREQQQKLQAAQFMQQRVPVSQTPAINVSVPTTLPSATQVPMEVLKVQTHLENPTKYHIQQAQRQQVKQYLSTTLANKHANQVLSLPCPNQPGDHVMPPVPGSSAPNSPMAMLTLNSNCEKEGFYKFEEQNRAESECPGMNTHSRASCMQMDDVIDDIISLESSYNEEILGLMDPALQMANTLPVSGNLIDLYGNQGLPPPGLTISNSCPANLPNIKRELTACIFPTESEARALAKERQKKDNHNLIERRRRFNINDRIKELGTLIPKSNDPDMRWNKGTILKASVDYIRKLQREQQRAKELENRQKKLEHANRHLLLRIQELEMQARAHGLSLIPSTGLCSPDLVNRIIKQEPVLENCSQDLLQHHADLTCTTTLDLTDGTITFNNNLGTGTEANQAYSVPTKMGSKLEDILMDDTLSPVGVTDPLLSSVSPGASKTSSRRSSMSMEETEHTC
GPR151 activ: human GPR151 activation | 1% of 650,000 active | PathHunter beta-arrestin GPR151 cells, luminescence | AID 1508602 | activation, % at 11.2 µM; in the data active = activation above about 4.9%;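 also: 0% = median of compound wells and 100% = cells with positive control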
FBW7 act: activators of human E3 ligase FBW7; AID 1259310; normalized activity (activation), % at 26.1 µM; Q969H0; AlphaScreen FBW7–phospho-cyclin E peptide binding, activator screen; 0.13% of 650,000 active; in the data active = normalized activity above about 1.9%;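 also: purified mutant Fbw7 with reduced substrate affinity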
MITF confirm: human MITF inhibition, confirmation. shares compounds with MITF inh. AlphaScreen MITF homodimerization, biotin/His-MITF beads. inhibition, % at 2.6 µM. 16% of 4,700 active;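 active = inhibition above a cutoff derived from the DMSO control wells, cut at about 28% in these data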;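 also: 0% = MITF dimer wells with DMSO only; inhibitors lower the bead chemiluminescence by keeping MITF from dimerizing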
AS interf ctr: AlphaScreen optical interference, counter-screen; inhibition, % at 2.6 µM; shares compounds with MITF inh; LysRS AlphaScreen counterscreen, signal interference, triplicate; AID 1259376; 7.6% of 4,700 active;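 active = inhibition above a cutoff derived from the DMSO control wells, cut at about 30% in these data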
* hit, by the source's call. In the library only some 3.5% were active in any assay of this set; here they are far more common.

`CN1CCC(N(C(=O)c2ccccc2)C2CCN(C)CC2)CC1` gave TEAD-YAP inh -4, MITF inh -10, GPR151 activ 1 and FBW7 act 0.
For O=C1NC(=O)C(Cc2cc(Cl)c3cccnc3c2O)C(=O)N1 the results were TEAD-YAP inh 3, MITF inh 58*, GPR151 activ 1, FBW7 act 0, MITF confirm 82* and AS interf ctr 85*.
COc1ccc(-c2nc(NCCCN3CCCC3=O)c3ncn(-c4ccccc4)c3n2)cc1 was read as TEAD-YAP inh 20, MITF inh 10, GPR151 activ 3 and FBW7 act 0.
For Oc1ccc(-c2cn3c(n2)SCC3)cc1 the results were TEAD-YAP inh 3, MITF inh 8, GPR151 activ 3 and FBW7 act 0.
Screening CCCOc1cccc(OCCN2CCN(CC)CC2)c1 returned TEAD-YAP inh 0, MITF inh 79*, GPR151 activ 4, FBW7 act 1, MITF confirm 9 and AS interf ctr 13.
Cc1cccn2c(CNCCSc3nccn3C)c(C(=O)N3CCCCC3)nc12 was read as TEAD-YAP inh -5, MITF inh 5, GPR151 activ 1 and FBW7 act 0.
For COc1ccc(Br)cc1CN(CCc1ccc2c(c1)OCO2)Cc1cccnc1 the results were TEAD-YAP inh 8, MITF inh 52*, GPR151 activ -1, FBW7 act 0, MITF confirm -5 and AS interf ctr -2.
COC(=O)c1ccc(NC(=O)CN2CCN(Cc3nc4ccccc4n3C)CC2)cc1 was read as TEAD-YAP inh 2, MITF inh 70*, GPR151 activ 0, FBW7 act 0, MITF confirm 3 and AS interf ctr 20.
Screening N=C1SCC(=O)N1c1ncc(Cc2ccccc2)s1 returned TEAD-YAP inh 4, MITF inh 59*, GPR151 activ -2, FBW7 act 0, MITF confirm 10 and AS interf ctr 43*.
For COc1ccc(NC(=O)c2cc3cccc(OC)c3oc2=Nc2ccc(C(=O)O)cc2)c(OC)c1 the results were TEAD-YAP inh 5, MITF inh 1, GPR151 activ 2 and FBW7 act 0.
Cc1cc2c(cc1S(=O)(=O)NC1CCCC(C)C1C)OCC(=O)N2 (stereo not given) was read as TEAD-YAP inh -9, MITF inh -11, GPR151 activ 0 and FBW7 act 0.
C=CCN1C(=O)c2oc3ccccc3c(=O)c2C1c1ccc(O)c(OC)c1 (stereo not given) was read as TEAD-YAP inh -4, MITF inh 2, GPR151 activ 1 and FBW7 act 0.
For O=C1c2cccnc2C(=O)N1c1ccc(Br)cc1 the results were TEAD-YAP inh 7, MITF inh 58*, GPR151 activ -2, FBW7 act -1, MITF confirm 6 and AS interf ctr 20.
For CC1CCN(Cc2c(F)cccc2F)CC1 the results were TEAD-YAP inh -11, MITF inh 63*, GPR151 activ 4, FBW7 act 0, MITF confirm -3 and AS interf ctr 2.
Screening CC1(C)CCCC2=C1CC(C(=O)O)C(C(=O)N1CCCCC1)C2 (stereo not given) returned TEAD-YAP inh -1, MITF inh 85*, GPR151 activ 0, FBW7 act 0, MITF confirm 3 and AS interf ctr 12.
`CCOC(=O)C1CCCN(Cc2ccc(O)c3ncccc23)C1` (stereo not given) gave TEAD-YAP inh 8, MITF inh 78*, GPR151 activ 1, FBW7 act -2, MITF confirm 82* and AS interf ctr 100*.
CC(C)N(CCNc1ncnc2nc(Nc3ccccc3)[nH]c12)C(C)C was read as TEAD-YAP inh -7, MITF inh 5, GPR151 activ -2 and FBW7 act 0.
C=C/C=C(\C(C)=C(C)C)N(C(C)=O)C1=NCCCS1 was read as TEAD-YAP inh 3, MITF inh 65*, GPR151 activ 1, FBW7 act 0, MITF confirm 12 and AS interf ctr 11.
Screening Cc1cc(C)c(S(=O)(=O)Nc2ccc(C)c(C)c2)c(C)c1 returned TEAD-YAP inh 5, MITF inh 12, GPR151 activ 0 and FBW7 act 0.
Screening O=C(Nc1cccc2nsnc12)c1ccccc1F returned TEAD-YAP inh 4, MITF inh 0, GPR151 activ 0 and FBW7 act 0.
`CN1CCC(N(C)Cc2ccc(F)c(Br)c2)CC1` gave TEAD-YAP inh -12, MITF inh 54*, GPR151 activ -1, FBW7 act 1, MITF confirm 18 and AS interf ctr 17.
For COc1cc(C(=O)N2CCN(Cc3cccc4ccccc34)CC2)cc(OC)c1OC the results were TEAD-YAP inh 7, MITF inh 57*, GPR151 activ -2, FBW7 act 0, MITF confirm 5 and AS interf ctr 8.
Screening C(=N\Nc1nnnn1-c1cccc2ccccc12)/c1ccc(OCc2ccccn2)cc1 returned TEAD-YAP inh 14, MITF inh 69*, GPR151 activ 0, FBW7 act 0, MITF confirm -2 and AS interf ctr 9.
`O=C(NCc1cccc(F)c1)c1c(O)c2cccc3c2n(c1=O)CCC3` gave TEAD-YAP inh 7, MITF inh -9, GPR151 activ -1 and FBW7 act 0.
`COc1cccc(C2=Nn3c(nnc3-c3ccccc3)SC2)c1` gave TEAD-YAP inh 10, MITF inh 5, GPR151 activ 0 and FBW7 act 1.
For O=[N+]([O-])c1ccccc1CN1CCC(N2CCc3ccccc3C2)CC1 the results were TEAD-YAP inh 6, MITF inh 71*, GPR151 activ -2, FBW7 act 0, MITF confirm 13 and AS interf ctr 27.
For COc1cc(OC)c(OC)cc1CN1CCN(C(=O)c2ccncc2)CC1 the results were TEAD-YAP inh 6, MITF inh 56*, GPR151 activ -1, FBW7 act 0, MITF confirm -6 and AS interf ctr 4.
Screening O=C1c2ccc3c4c(ccc(c24)C(=O)N1CCO)CC3 returned TEAD-YAP inh -11, MITF inh 0, GPR151 activ 2 and FBW7 act 0.
Screening O=S(=O)(CCOc1ccccc1)N1CCN(c2ccccc2F)CC1 returned TEAD-YAP inh 0, MITF inh 3, GPR151 activ -1 and FBW7 act 0.
Screening CC1=NN(c2ccccc2)C(=O)C1C(c1ccccc1[N+](=O)[O-])C(C#N)C#N (stereo not given) returned TEAD-YAP inh 16, MITF inh 52*, GPR151 activ 1, FBW7 act 0, MITF confirm 6 and AS interf ctr 12.
N=C1S/C(=C/c2ccc(-c3cc(Cl)cc(Cl)c3)o2)C(=O)N1c1nonc1N was read as TEAD-YAP inh -2, MITF inh 1, GPR151 activ 1 and FBW7 act 0.
`Fc1ccc(CN2CCN(Cc3ccccn3)CC2)cc1` gave TEAD-YAP inh -52, MITF inh 70*, GPR151 activ 3, FBW7 act 0, MITF confirm 9 and AS interf ctr 16.
